Only some compounds are listed: those with a hit (about 4% of all), similar ones and a draw of the others.
CSC inhib = cancer stem cell viability inhibitors, primary screen, luminescence; cancer stem cell-like cells viability; inhibition, % at 7.5 µM; 1.1% of 300,000 active; AID 2717, 2010; in the data active = inhibition above about 75%; inconclusive = no clear call, values can overlap the other calls; tested in HMLE shEcad cells
Gli-Sufu block = Gli-Sufu pathway antagonists, primary screen, luciferase luminescence, Sufu-KO-LIGHT cells, uHTS; 0.74% of 340,000 active; inhibition, % at 5 µM; AID 588413, 2011; Sufu-KO-LIGHT fibroblasts, Gli luciferase reporter luminescence;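 active = inhibition above about 55%, limit read from the data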;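 also: 0% = DMSO-treated cells and 100% = wells with medium but no cells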
PAX8 reporter = inhibitors of PAX8-driven TPO luciferase reporter, primary screen, RMG-I cells, single concentration. SteadyGlo, 24 h. inhibition, % at 12.6 µM. 1.2% of 360,000 active;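 active = mean replicate inhibition at least 60% with every replicate also reaching 60%; inconclusive = only one of the two criteria is met; inactive = mean below 60% and not all replicates reaching 60%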;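 also: luciferase light reporting Pax8 driven TPO promoter activity; plate controls were median of neutral control wells for no effect and mitoxantrone controls for full effect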
Shn3 3UTR inh = reduction of Shn3 3'UTR firefly luciferase signal, primary screen, Schnurri-3 inhibitor project, cell-based, Clone20 osteoblasts, set 2. Clone20 osteoblast Shn3 3'UTR firefly luciferase, 24 h. inhibition, % at 12.5 µM. 0.52% of 360,000 active;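 active = mean inhibition of at least 75% with every replicate also reaching 75%; inconclusive = mean inhibition at least 75% but some replicate below; inactive = mean inhibition below 75%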;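 also: 0% = median of neutral control wells and 100% = pilot-screen positive control compound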
Beta apoptosis = inhibitors of cytokine-induced beta cell apoptosis, primary screen, luminescence | INS-1E cytokine-induced death, ATP luminescence, 48 h; percent of positive-control rescue, neutral wells zero | 0.8% of 300,000 active | protection from apoptosis, % (concentration not given with the values) | AID 435005, 2010;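 active = Every replicate reaches about 75%, or at least half do and their mean reaches it too, limit read from the data; inconclusive = At least half of replicates reach the limit but their mean does not; inactive = Under half of replicates reach the limit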;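 also: 0% = cytokine-treated negative control wells and 100% = positive control rescue; higher means more ATP so stronger rescue from cytokine killing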
Mdm2-MdmX inh = inhibitors of human Mdm2-MdmX association, primary screen, cell-based, luminescence, split luciferase, SaOS-2, uHTS | SaOS-2 split-luciferase Mdm2/MdmX complementation | inhibition, % at 8 µM | 3% of 330,000 active | AID 485346, 2010;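 active = inhibition of at least 50% at 8 µM in the primary screen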
Mdm2 MdmX conf = Mdm2-MdmX complex disruptors, retested hits, confirmation, luminescence, single concentration; 55% of 10,000 active; shares compounds with Mdm2-MdmX inh; inhibition, % at 8 µM; Mdm2-MdmX binding, luminescent assay; in the data active = inhibition above about 40%
Full FLuc ctr = full-length luciferase signal inhibition, confirmation, counter-screen for Mdm2/MdmX interaction inhibitor project, cell-based, single concentration, SaOS-2. shares compounds with Mdm2-MdmX inh. SaOS-2 full-length luciferase counterscreen, luminescence. inhibition, % at 8 µM. 77% of 6,200 active;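 active = mean inhibition at 8 µM reaching about 37%, which flags the compound as non-specific, limit read from the data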;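 also: p53-null SaOS-2 cells with luciferase driven by a doxycycline-inducible promoter; compound on cells about two nights before reading with doxycycline added after day one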
Active calls of the source: *; ? = inconclusive; · = no result given.

SMILES	CSC inhib	Gli-Sufu block	PAX8 reporter	Shn3 3UTR inh	Beta apoptosis	Mdm2-MdmX inh	Mdm2 MdmX conf	others
COc1cc(OC)c2c(-c3cccc(-c4ccc(N(C)C)cc4)c3)cc(=O)oc2c1	·	41	77*	31	·	67*	56*	Full FLuc ctr=103*
COc1cc(OC)cc(C(=O)NNC(=O)c2ccccn2)c1	22	13	28	38	71	51*	47*	Full FLuc ctr=51*
O=C(/C=C/c1cccs1)N1CCC2(CC1)Oc1ccc(Cl)cc1C(=O)C21CC(c2cccnc2)=NO1 (stereo unspecified)	45	4	34	2	14	67*	27
C[C@@H]1CCCCO[C@@H](CN(C)S(=O)(=O)c2ccc(F)cc2)[C@@H](C)CN([C@@H](C)CO)C(=O)c2cc(NS(=O)(=O)c3cn(C)cn3)ccc2O1	·	·	-27	·	·	·	·
O=[N+]([O-])c1ccc(O)c(Nc2ncnc3ccccc23)c1	13	-7	-21	-14	-3	60*	17
CCOc1ccc(NC(=O)NCCCCc2ccccc2)cc1	15	-10	3	-1	-7	50*	23
C=C(C)C(=O)OC1(C(F)(F)F)Oc2cc(C)ccc2NC1=O (stereo unspecified)	70	4	93*	43	33	100*	61*	Full FLuc ctr=16
COc1ccc(NS(=O)(=O)c2cc(C(=O)O)ccc2C)cc1	-7	-8	·	-21	-10	25	·
Nc1ccc2c(c1)C(=O)C(=O)c1ccccc1-2	-5	19	·	97*	107*	98*	99*	Full FLuc ctr=1
CCOC(=O)c1c(NC(=O)COc2ccccc2OCC)sc2c1CC(C)(C)NC2(C)C	2	21	·	-86	11	97*	34	Full FLuc ctr=90*
C[C@@H]1CN([C@H](C)CO)C(=O)c2cccc(N(C)C)c2O[C@H]1CN(C)Cc1ccc(C(=O)Nc2ccccc2N)cc1	·	·	19	·	·	·	·
CN(C)CCCNC(=O)c1ccc(-c2nc(-c3ccc(Cl)cc3)cs2)cc1	100*	-8	-6	8	47	87*	94*	Full FLuc ctr=28
COc1ccc(-c2oc(=O)c3cc(OC)c(OC)cc3c2/C=C/c2ccc(OC(C)=O)cc2)cc1	·	15	23	4	3	60*	38	Full FLuc ctr=63*
O=C(O)c1ccc(Cn2ccc3ccccc32)o1	-16	-38	0	8	·	27	·
Cc1cccc(NC(=O)c2nc[nH]c2C(=O)NCCCNC(=O)c2[nH]cnc2C(=O)Nc2cccc(C)c2)c1	77*	5	-3	9	-6	73*	63*	Full FLuc ctr=43*
O=C(NCc1ccco1)c1nc2c(nnn2Cc2ccccc2Cl)c(=O)[nH]1	94*	-3	·	11	10	88*	93*	Full FLuc ctr=21
Cn1nc(C(F)(F)F)c(C#N)c1N1CCN(c2ccc(F)cc2)CC1	-16	4	·	27	-5	56*	20
COC(=O)C(CC#Cc1ccc2c(c1)[C@]1(C(=O)N2)[C@H](c2ccc(OCCO)cc2)N2[C@H](c3ccccc3)[C@H](c3ccccc3)OC(=O)[C@H]2[C@@H]1C(=O)N1CCN(c2ncccn2)CC1)C(=O)OC	·	·	-22	·	·	·	·
C[C@@H]1CCCCO[C@H](CN(C)CC2CCCCC2)[C@H](C)CN([C@H](C)CO)C(=O)c2cc(NS(C)(=O)=O)ccc2O1	·	·	2	·	·	·	·
COc1ccc(OC)c(/C=N/NC(=O)c2cc3c(OC)c(OC)ccc3[nH]2)c1	-5	-21	2	14	-11	7	·
COCC(=O)N(C)C[C@@H]1Oc2cc(C3=CCCC3)ccc2S(=O)(=O)N([C@H](C)CO)C[C@@H]1C	·	·	-18	·	·	·	·
O=C(NCc1ccccc1)c1cccc2c1C(=O)c1ccc(/C=C/c3ccccc3)cc1S2(=O)=O	·	-7	17	19	31	77*	21
Cn1ncc(N=Cc2ccccc2[N+](=O)[O-])c1C(N)=O	-12	1	-11	3	-6	20	·
O=C(C[C@H]1C[C@@H]2c3cc(NC(=O)C4CCC4)ccc3O[C@@H]2[C@@H](CO)O1)NCc1ccccc1F	·	·	13	·	·	·	·
NCCc1c(-c2ccccc2)n(-c2ccccc2)c2ccccc12	·	18	-6	36	·	61*	53*	Full FLuc ctr=71*
SMILES	CSC inhib	Gli-Sufu block	PAX8 reporter	Shn3 3UTR inh	Beta apoptosis	Mdm2-MdmX inh	Mdm2 MdmX conf	others
Cc1noc(C)c1NC(=O)Nc1ccc2c(c1)C(=O)N([C@H](C)CO)C[C@@H](C)[C@H](CN(C)Cc1ccc(C(F)(F)F)cc1)OCCCC[C@@H](C)O2	·	·	-14	·	·	·	·
O=C(O)C[C@H]1C[C@H]2c3cc(NS(=O)(=O)c4ccccc4)ccc3O[C@H]2[C@@H](CO)O1	·	·	-15	·	·	·	·
Cc1c(CN2CCC(C(=O)Nc3cccc(-c4cccc(Cl)c4)c3)CC2)cnn1C	12	-7	15	-24	7	58*	10
O=C(CN1C(=O)c2ccccc2S1(=O)=O)c1ccc(OC(F)F)cc1	12	78*	·	74	-3	50*	72*	Full FLuc ctr=76*
C[C@H]1CN([C@@H](C)CO)C(=O)Cc2cc(NC(=O)CCN3CCOCC3)ccc2O[C@@H]1CN(C)CC1CC1	·	·	-19	·	·	·	·
COc1ccc(NC(=O)Nc2ccc3c(c2)C(=O)N([C@H](C)CO)C[C@H](C)[C@H](CN(C)S(C)(=O)=O)OCCCC[C@H](C)O3)cc1	·	·	-20	·	·	·	·
Cc1noc(C)c1S(=O)(=O)Nc1ccc2c(c1)C(=O)N([C@H](C)CO)C[C@@H](C)[C@H](CN(C)S(=O)(=O)c1ccc(F)cc1)OCCCC[C@@H](C)O2	·	·	14	·	·	·	·
Cc1cc(Cl)c(S(=O)(=O)N2CCN(c3ccc(F)cc3)CC2)cc1OCC(N)=O	11	-7	23	6	·	32	·
COc1ccc(-c2[nH]n(-c3ccc([N+](=O)[O-])cc3)c(=O)c2C=NCc2ccncc2)cc1	6	9	10	20	6	30	·
O=C(c1cnccn1)N1CC(=O)N2[C@H](CO)[C@@H](c3ccc(C#CC4CCCCC4)cc3)[C@H]2C1	·	·	4	·	·	·	·
CCCNC(=O)N1CC2(CCN(C(=O)C3CCOCC3)CC2)c2c([nH]c3cc(OC)ccc23)[C@@H]1CO	·	·	-5	·	·	·	·
N=c1c2c(-c3ccccc3)c(-c3ccccc3)n(Cc3ccco3)c2ncn1Cc1ccccc1	110*	6	·	3	91*	100*	62*	Full FLuc ctr=23
COc1ccc(-c2ccc3c(c2)[C@@H]2[C@@H](CCN2S(=O)(=O)c2ccccc2C)[C@H](CO)N3)cc1	·	·	34	·	·	·	·
CCN(CC)CCN(Cc1cc2cc(C)cc(C)c2[nH]c1=O)C(=S)NCc1ccco1	1	15	-13	2	0	-12	·

Source: PubChem BioAssay (several laboratories)
